Binding signal data for one sequence are collected here from publication PMC7862700, “An all-to-all approach to the identification of sequence-specific readers for epigenetic DNA modifications on cytosine”.

What all share (test): DAPPL (digital affinity profiling via proximity ligation, sequencing); 10 mM Tris-HCl pH 7.5, 50 mM NaCl, 1 mM DTT, 4% glycerol, room temperature, 30 min; GST-TFs on glutathione beads, 16-mer random dsDNA library, 0.1% formaldehyde crosslink after washing; high values mean tight binding
The target in assay [1] is T1, FLI1 (Homo sapiens, UniProt Q01543 1-452).
T1 sequence: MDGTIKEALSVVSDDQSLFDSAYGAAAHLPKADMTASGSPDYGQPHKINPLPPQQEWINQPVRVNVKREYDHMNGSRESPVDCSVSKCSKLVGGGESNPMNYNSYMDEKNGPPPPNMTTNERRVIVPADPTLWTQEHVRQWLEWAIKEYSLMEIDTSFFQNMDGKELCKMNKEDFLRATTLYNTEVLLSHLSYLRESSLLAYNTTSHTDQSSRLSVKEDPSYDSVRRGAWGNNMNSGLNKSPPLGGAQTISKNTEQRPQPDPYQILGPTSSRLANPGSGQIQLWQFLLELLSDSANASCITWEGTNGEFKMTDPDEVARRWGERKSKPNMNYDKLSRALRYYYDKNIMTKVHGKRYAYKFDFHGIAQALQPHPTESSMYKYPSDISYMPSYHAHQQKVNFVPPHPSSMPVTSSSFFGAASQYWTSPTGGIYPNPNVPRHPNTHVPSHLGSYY
Particulars: protein: recombinant; tags: N-terminal GST; dsDNA, one strand shown. In outline: (§1)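 The binding signal reported is, for every hexamer, its read frequency for a factor over its read frequency for the tag-only sample. Reads came from pools of yeast-expressed, GST-fused human transcription factors on glutathione beads, barcoded with DNA and mixed with that sample, which were incubated with 200 nmole of a random double-stranded 16-mer DNA library in Tris/NaCl/DTT/glycerol buffer at room temperature for 30 min. After washing, the pools were crosslinked with 0.1% formaldehyde, proximity-ligated with BsaI/T4 ligase for 1 h at 37 °C, PCR-amplified and sequenced on an Illumina NextSeq500.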

Assay [2] concerns the target T2, ELK1 (Homo sapiens, UniProt P19419 1-428).
T2 sequence: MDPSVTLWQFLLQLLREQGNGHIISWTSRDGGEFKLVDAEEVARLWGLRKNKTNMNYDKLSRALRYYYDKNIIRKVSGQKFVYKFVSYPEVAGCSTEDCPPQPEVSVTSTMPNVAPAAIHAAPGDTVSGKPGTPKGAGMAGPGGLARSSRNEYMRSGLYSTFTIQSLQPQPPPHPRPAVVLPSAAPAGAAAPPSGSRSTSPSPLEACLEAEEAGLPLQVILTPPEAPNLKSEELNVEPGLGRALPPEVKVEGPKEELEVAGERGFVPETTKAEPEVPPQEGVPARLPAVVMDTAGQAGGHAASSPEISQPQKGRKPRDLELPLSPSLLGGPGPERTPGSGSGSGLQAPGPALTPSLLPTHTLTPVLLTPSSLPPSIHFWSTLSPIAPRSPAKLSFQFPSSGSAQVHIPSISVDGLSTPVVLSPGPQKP
Particulars: protein: recombinant; tags: N-terminal GST; dsDNA, one strand shown. In outline:
as §1

For assay [3], the target named is T3, GABPA (Homo sapiens, UniProt Q06546 1-454).
T3 sequence: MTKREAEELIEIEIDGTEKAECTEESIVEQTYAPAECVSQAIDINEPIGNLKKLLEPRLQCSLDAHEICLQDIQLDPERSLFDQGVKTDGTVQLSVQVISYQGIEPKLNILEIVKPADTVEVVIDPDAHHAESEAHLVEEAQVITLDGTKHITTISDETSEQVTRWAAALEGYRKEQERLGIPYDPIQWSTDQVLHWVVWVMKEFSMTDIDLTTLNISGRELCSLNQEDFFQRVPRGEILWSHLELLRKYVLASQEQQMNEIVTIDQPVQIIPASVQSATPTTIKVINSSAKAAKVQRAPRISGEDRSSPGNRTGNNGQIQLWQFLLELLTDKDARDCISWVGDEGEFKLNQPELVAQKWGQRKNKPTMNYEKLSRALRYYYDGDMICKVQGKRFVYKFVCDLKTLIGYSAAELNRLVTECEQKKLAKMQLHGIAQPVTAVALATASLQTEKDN
Particulars: protein: recombinant; tags: N-terminal GST; dsDNA, one strand shown. In outline: as §1

The target of assay [4] is T4, ERG (Homo sapiens, UniProt P11308 1-479).
T4 sequence: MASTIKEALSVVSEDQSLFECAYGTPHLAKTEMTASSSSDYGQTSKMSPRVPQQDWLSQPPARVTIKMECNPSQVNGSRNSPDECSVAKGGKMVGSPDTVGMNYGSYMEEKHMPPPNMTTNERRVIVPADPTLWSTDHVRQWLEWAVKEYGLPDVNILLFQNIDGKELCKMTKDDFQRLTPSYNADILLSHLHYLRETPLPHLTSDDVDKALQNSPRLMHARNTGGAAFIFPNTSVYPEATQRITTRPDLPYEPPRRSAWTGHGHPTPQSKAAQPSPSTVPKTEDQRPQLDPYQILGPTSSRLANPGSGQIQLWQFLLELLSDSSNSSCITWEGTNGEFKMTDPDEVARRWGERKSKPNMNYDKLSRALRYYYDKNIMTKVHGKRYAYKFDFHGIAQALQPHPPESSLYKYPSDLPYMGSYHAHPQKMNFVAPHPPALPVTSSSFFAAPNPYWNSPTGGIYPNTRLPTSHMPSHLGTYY
Particulars: protein: recombinant; tags: N-terminal GST; dsDNA, one strand shown. The method in brief: as §1

Assay [5] deals with ELF1 (Homo sapiens, UniProt P32519 1-619). Particulars: protein: recombinant; tags: N-terminal GST; dsDNA, one strand shown. The method in brief: as §1
Assay [6] deals with T5, EHF (Homo sapiens, UniProt Q9NZC4 1-300).
T5 sequence: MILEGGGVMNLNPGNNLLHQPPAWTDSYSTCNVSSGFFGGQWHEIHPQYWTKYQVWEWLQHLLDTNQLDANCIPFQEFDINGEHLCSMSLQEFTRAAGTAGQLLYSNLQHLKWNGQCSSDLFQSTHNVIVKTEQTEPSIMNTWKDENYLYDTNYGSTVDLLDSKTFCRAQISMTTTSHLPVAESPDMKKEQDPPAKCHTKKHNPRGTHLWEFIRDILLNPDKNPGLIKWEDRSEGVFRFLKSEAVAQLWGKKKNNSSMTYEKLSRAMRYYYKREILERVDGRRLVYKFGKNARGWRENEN
Particulars: protein: recombinant; tags: N-terminal GST; dsDNA, one strand shown. The method in brief:
as §1

Assay [7] concerns the target SPI1 (Homo sapiens, UniProt P17947 1-270). Particulars: protein: recombinant; tags: N-terminal GST; dsDNA, one strand shown. The method in brief:
as §1

Assay [8] has as its target T6, ELK3 (Homo sapiens, UniProt P41970 1-407).
T6 sequence: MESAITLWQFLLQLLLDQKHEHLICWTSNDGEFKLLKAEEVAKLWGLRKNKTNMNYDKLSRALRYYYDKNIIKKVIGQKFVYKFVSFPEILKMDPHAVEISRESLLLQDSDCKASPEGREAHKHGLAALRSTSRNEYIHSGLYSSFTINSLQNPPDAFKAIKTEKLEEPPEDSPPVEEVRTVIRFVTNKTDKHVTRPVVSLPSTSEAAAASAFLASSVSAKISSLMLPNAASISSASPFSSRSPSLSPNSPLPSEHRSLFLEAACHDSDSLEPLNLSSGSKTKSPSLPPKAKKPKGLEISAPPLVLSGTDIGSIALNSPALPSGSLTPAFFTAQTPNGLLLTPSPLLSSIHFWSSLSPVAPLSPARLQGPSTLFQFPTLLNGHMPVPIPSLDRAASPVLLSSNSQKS
Particulars: protein: recombinant; tags: N-terminal GST; dsDNA, one strand shown. In outline: as §1

Assay [9] has as its target T7, FEV (Homo sapiens, UniProt Q99581 1-238).
T7 sequence: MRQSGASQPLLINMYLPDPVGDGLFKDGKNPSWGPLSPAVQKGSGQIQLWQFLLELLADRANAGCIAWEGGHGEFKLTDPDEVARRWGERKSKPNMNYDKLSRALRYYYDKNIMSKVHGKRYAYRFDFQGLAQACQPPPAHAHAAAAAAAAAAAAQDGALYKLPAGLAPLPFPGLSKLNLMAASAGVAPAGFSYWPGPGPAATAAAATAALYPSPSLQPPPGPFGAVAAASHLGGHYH
Particulars: protein: recombinant; tags: N-terminal GST; dsDNA, one strand shown. The method in brief: as §1

Assay [10] deals with ETV5 (Homo sapiens, UniProt P41161 1-510). Conditions: protein: recombinant; tags: N-terminal GST; dsDNA, one strand shown. The method in brief: as §1
Assay [11] deals with HSF1 (Homo sapiens, UniProt Q00613 1-529). Particulars: protein: recombinant; tags: N-terminal GST; chain copies: 3; dsDNA, one strand shown. The method in brief:
as §1

In assay [12] the target is T8, SPIC (Homo sapiens, UniProt Q8N5J4 1-248).
T8 sequence: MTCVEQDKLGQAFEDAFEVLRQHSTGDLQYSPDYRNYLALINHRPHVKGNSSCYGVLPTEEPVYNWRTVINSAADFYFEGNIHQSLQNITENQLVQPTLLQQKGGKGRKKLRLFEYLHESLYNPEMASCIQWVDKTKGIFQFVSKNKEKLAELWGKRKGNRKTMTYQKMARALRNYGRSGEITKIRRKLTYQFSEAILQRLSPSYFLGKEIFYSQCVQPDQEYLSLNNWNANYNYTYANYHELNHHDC
Conditions: protein: recombinant; tags: N-terminal GST; dsDNA, one strand shown. In outline: as §1

Assay [13] addresses ELF4 (Homo sapiens, UniProt Q99607 1-663). Particulars: protein: recombinant; tags: N-terminal GST; dsDNA, one strand shown. In outline:
as §1

The target in assay [14] is T9, ELK4 (Homo sapiens, UniProt P28324-2 1-405).
T9 sequence: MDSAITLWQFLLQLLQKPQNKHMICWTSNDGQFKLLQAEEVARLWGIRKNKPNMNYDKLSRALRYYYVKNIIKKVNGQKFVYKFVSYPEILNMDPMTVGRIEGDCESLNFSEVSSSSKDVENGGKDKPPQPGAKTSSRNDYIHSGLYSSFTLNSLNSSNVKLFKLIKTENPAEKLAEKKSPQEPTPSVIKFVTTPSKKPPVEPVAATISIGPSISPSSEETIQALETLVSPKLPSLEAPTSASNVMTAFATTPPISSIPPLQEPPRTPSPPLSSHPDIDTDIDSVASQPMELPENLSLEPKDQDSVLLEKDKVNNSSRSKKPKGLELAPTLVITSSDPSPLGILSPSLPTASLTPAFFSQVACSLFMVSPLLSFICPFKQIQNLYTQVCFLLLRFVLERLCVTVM
Conditions: protein: recombinant; tags: N-terminal GST; dsDNA, one strand shown. In outline:
as §1

In assay [15] the target is T10, ETV2 (Homo sapiens, UniProt O00321 1-342).
T10 sequence: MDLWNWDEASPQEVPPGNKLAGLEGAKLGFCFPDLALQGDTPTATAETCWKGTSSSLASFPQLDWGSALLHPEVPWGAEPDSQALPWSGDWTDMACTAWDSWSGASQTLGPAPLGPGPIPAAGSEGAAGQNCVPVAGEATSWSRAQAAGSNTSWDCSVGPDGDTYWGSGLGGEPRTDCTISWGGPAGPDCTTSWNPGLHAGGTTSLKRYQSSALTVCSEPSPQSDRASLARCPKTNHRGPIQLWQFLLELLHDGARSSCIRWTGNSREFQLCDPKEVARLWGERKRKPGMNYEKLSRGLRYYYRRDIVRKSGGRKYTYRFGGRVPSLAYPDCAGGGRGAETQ
Particulars: protein: recombinant; tags: N-terminal GST; dsDNA, one strand shown. In outline: as §1

Assay [16] has as its target T11, ELF3 (Homo sapiens, UniProt P78545 1-371).
T11 sequence: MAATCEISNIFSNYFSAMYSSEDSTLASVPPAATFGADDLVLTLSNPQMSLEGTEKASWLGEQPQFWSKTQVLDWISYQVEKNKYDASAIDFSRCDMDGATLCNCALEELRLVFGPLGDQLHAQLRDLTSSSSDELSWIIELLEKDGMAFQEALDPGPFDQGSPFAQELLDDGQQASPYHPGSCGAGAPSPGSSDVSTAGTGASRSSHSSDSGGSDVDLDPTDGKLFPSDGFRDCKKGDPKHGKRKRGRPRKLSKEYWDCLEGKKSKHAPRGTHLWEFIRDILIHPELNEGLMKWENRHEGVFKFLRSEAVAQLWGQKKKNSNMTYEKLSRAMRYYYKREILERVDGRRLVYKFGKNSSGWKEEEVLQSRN
Particulars: protein: recombinant; tags: N-terminal GST; dsDNA, one strand shown. In outline: as §1

The target in assay [17] is ETV1 (Homo sapiens, UniProt P50549 1-477). Particulars: protein: recombinant; tags: N-terminal GST; dsDNA, one strand shown. In outline:
as §1

Sequence of ETV1 (P50549 whole entry): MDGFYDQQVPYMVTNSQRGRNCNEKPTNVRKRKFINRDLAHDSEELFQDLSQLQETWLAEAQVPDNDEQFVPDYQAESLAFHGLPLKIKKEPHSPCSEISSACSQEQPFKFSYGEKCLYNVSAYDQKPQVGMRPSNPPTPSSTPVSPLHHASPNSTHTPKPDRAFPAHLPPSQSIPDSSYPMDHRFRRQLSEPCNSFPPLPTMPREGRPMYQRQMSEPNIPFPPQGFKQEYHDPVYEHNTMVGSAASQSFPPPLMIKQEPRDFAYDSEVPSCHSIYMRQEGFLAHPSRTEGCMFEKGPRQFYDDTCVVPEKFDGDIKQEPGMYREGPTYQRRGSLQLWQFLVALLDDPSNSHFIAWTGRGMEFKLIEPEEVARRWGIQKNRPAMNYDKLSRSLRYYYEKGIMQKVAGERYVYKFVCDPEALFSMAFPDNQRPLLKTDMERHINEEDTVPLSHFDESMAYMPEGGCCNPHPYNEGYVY
Sequence of HSF1 (Q00613 whole entry): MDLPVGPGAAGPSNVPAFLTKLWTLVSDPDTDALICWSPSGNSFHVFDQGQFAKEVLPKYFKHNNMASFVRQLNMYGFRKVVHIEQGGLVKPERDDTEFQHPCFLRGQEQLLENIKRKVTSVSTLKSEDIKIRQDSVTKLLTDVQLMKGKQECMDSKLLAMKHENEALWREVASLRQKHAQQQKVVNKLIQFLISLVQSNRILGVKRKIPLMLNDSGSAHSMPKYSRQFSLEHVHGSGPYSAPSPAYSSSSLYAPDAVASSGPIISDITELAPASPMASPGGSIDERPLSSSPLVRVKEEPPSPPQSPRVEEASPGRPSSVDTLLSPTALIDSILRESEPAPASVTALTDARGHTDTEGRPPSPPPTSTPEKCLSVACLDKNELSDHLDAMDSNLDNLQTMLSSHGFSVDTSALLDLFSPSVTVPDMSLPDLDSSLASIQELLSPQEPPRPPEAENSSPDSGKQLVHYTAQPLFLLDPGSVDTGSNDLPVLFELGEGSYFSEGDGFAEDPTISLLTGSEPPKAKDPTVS
Sequence of ELF1 (P32519 whole entry): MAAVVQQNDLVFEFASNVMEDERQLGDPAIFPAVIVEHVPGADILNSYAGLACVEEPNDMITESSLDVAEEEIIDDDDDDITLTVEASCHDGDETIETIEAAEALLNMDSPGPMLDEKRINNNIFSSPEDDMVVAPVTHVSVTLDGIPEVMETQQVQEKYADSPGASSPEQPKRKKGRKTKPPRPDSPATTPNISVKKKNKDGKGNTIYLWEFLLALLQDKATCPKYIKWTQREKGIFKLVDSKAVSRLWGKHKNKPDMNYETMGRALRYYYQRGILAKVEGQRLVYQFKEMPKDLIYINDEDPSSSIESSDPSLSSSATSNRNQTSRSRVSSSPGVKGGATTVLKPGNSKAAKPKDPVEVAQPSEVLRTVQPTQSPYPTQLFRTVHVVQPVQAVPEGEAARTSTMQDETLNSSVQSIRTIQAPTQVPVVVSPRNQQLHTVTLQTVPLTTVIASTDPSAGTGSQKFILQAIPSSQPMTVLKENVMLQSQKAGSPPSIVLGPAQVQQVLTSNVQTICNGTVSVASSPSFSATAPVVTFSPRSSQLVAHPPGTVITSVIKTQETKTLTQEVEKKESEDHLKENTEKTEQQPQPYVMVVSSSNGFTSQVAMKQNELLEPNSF
Sequence of ETV5 (P41161 whole entry): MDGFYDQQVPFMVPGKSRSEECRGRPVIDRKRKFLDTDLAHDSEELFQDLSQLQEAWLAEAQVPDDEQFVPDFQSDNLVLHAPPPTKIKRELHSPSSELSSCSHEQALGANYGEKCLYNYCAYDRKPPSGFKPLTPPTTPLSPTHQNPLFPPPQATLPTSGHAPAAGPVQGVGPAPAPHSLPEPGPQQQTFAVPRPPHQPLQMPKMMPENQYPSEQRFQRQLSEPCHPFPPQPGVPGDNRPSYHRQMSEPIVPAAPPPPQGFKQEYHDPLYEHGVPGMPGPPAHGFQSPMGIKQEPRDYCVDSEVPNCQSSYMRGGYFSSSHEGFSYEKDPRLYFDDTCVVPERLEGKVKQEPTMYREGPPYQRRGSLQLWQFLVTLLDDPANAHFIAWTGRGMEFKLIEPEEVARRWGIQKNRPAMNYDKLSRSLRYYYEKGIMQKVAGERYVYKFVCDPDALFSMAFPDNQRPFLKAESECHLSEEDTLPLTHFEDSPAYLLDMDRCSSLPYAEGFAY
Sequence of ELF4 (Q99607 whole entry): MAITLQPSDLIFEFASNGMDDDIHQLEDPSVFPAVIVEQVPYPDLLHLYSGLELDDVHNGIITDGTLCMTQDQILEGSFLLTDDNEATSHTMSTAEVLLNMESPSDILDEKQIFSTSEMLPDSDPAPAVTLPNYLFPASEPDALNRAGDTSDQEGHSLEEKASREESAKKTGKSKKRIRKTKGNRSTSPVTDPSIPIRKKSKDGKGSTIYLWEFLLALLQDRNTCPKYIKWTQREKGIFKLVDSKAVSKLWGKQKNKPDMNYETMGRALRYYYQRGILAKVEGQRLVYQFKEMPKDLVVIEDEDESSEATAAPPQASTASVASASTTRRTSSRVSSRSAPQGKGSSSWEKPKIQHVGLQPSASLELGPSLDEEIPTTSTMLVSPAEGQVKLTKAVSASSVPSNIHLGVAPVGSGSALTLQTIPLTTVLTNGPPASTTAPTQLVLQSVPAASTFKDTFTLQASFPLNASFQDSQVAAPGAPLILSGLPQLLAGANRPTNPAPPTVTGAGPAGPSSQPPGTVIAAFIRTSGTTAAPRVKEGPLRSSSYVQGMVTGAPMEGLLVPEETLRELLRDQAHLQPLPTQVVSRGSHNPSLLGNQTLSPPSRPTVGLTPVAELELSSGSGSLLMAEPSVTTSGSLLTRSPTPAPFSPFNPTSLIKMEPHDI

As to ACGACG, the binding signal in assay [1] was 1.15 fold enrichment (6-mer frequency, TF over GST control); in assay [2] it was 1.15 fold enrichment (6-mer frequency, TF over GST control); in [3], 1.22 fold enrichment (6-mer frequency, TF over GST control); in [4] it was 1.1 fold enrichment (6-mer frequency, TF over GST control); in [5], 1.09 fold enrichment (6-mer frequency, TF over GST control); in assay [6] it was 1.1 fold enrichment (6-mer frequency, TF over GST control). The binding signal in assay [7] was 1.11 fold enrichment (6-mer frequency, TF over GST control); in assay [8] it was 1.15 fold enrichment (6-mer frequency, TF over GST control); in assay [9], 1.17 fold enrichment (6-mer frequency, TF over GST control); in [10], 1.18 fold enrichment (6-mer frequency, TF over GST control); in assay [11], 1.02 fold enrichment (6-mer frequency, TF over GST control); in assay [12] it was 1.05 fold enrichment (6-mer frequency, TF over GST control). Besides, the binding signal in [13] is 1.2 fold enrichment (6-mer frequency, TF over GST control); in assay [14], 1.17 fold enrichment (6-mer frequency, TF over GST control); in assay [15] it was 1.16 fold enrichment (6-mer frequency, TF over GST control); in [16], 1.17 fold enrichment (6-mer frequency, TF over GST control); in [17], 1.01 fold enrichment (6-mer frequency, TF over GST control).
